# Data as given in PubChem BioAssay (NCATS).
# Records with an inconclusive call do not appear. Where a call stands in place of a potency, no number is given. Calls of active or inactive are those of the source. The call rests on the fitted dose curve; in most records, active means well fitted curve in the direction sought with a large enough effect; inconclusive means small, poorly fitted or top-dose-only effect, or another doubt; inactive means no such curve, though single readings can be large; an effect the other way counts as inactive or inconclusive.
# Assays:
# [1] = P-glycoprotein substrates identified in KB-3-1 adenocarcinoma cell line, qHTS therapeutic library screen (AID 1346986); further: nearly all actives have a fitted effect of over 60% in size
# In short: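 Dose-response cytotoxicity, KB-3-1 vs P-gp-high KB-8-5-11, no colchicine in assay medium. Read: CellTiter-Glo at 72 h.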
# [2] = P-glycoprotein substrates identified in KB-8-5-11 adenocarcinoma cell line, qHTS therapeutic library screen (AID 1346987); further: nearly all actives have a fitted effect of over 65% in size; on activity change, negative = cytotoxicity: series mostly up to about 44 µM
# In short: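 In this qHTS, P-gp-rich KB-8-5-11 cells received library compounds across a concentration range. Viability was quantified by luminescence after 72 h at 37 degree C.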
Compound,outcome [1],"activity change, negative = cytotoxicity [2]",Potency [1],Potency [2]
C[C@@H]1O[C@@H](O[C@@H]2[C@@H](O)[C@H](O[C@H]3[C@H](O[C@H]4CC[C@@]5(C)C(CC[C@]6(C)C5CC=C5[C@@H]7CC(C)(C)CC[C@]7(C(=O)O[C@@H]7O[C@H](CO)[C@@H](O)[C@H](O)[C@H]7O)CC[C@]56C)C4(C)C)O[C@H](C(=O)O)[C@@H](O)[C@@H]3O)OC[C@H]2O)[C@H](O)[C@H](O)[C@H]1O (some centres undefined),inactive [at 9.29 µM],6.37% [at 9.29 µM] (inactive),,
O=C(COCC(=O)N1CCN(C(c2ccccc2)c2ccccc2)CC1)Nc1ccc(Cl)cc1C(=O)O,,,inactive,inactive
CC1(C)CC[C@]2(C(=O)O)CC[C@]3(C)C(=CCC4[C@@]5(C)CC[C@H](O[C@@H]6O[C@H](C(=O)O)[C@@H](O)[C@H](O[C@@H]7O[C@H](CO)[C@H](O)[C@H](O)[C@H]7O)[C@H]6O[C@@H]6O[C@H](CO)[C@@H](O)[C@H](O)[C@H]6O)C(C)(C)C5CC[C@]43C)[C@@H]2C1 (some centres undefined),inactive [at 5.11 µM],3.75% [at 5.11 µM] (inactive),,
Cc1cccc(-c2nn3c(c2-c2ccnc4ccc(C(N)=O)cc24)CCC3)n1,,,inactive,inactive
COc1ccc2c(c1)N1C(=O)C[C@@]34C=CC[N@+]5([O-])CC[C@H]2[C@H](CC3)[C@@]145,,,inactive,inactive
C=C1[C@@H]2CC[C@@]3(C)[C@H](c4ccoc4)OC(=O)C[C@]13O[C@H]1CC(=O)C(C)(C)[C@H](C(O)C(=O)OC)[C@]12C (some centres undefined),,,inactive,inactive
COc1ccc(OC)c(C2C(C#N)=C(N)Oc3n[nH]c(-c4ccc5ccccc5c4)c32)c1 (centres undefined),,,inactive,inactive
